An excerpt weighted towards active compounds, which were near 7.1% of everything screened.
SW480 rerep – inducers of DNA re-replication in SW480 colon cancer cells; SW480 DNA re-replication, Hoechst DNA content imaging, 48 h; AID 624297; Potency, µM (doses to about 46.1 µM), without a hit: at the highest dose re-replication activation, usual class: activators; 340,000 tested, 1.8% active; further: % of control where 0% means no effect; nearly all actives have a fitted effect of over 55% in size
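Quantitative HTS format with DMSO vehicle controls; 48 hr drug incubation at 37 C, then 40 min Hoechst staining and scanning imager measurement at 405 nm excitation.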
A-T KAP1 phos – potential ataxia-telangiectasia treatment | Potency, µM (doses to about 57.5 µM), for inactives: at the highest dose activation, most hits filed as activators | F2112 A-T fibroblasts, KAP-1 phosphorylation AlphaLISA; neocarzinostatin DNA damage 30 min before lysis | 320,000 tested, 0.19% active | AID 485349; further: % of control where 0% means no effect; nearly all actives have a fitted effect of over 45% in size
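hTERT-immortalized A-T patient fibroblasts (F2112), 500 cells/well in OPTI-MEM, 1% FBS, got compounds for 60 min, then NCS for 30 min at 37C. Lysates were then assayed for phospho-KAP-1 by AlphaLISA (anti-pKAP1 donor, anti-KAP1 acceptor beads), 6 hr at 25C.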
ELG1 DNA repair – inhibitors of ELG1-dependent DNA repair in HEK293T cells | HEK293T ELG1-luciferase reporter, luminescence, 16 h; DNA damage induced by 5-fluorouridine | Potency, µM (doses to about 46.1 µM), for the others: at the highest dose activity change, negative = inhibition, most hits filed as inhibitors | 330,000 tested, 2.3% active | AID 504467; further: on the % scale 0 is the no-effect control and ±100 the full control effect; nearly all actives have a fitted effect of over 55% in size
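Step one: seed 2,000 cells per well. Step two: pin-transfer compound or DMSO alongside 5-fluorouridine. Step three: incubate 16 hr, 37 °C, 5% CO2. Step four: add ONE-Glo, wait 30 min, read luminescence.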
MCF10A rereplic – inducers of DNA re-replication in MCF 10A breast cells | AID 624296 | MCF 10A DNA re-replication, Hoechst nuclear intensity, 48 h | 350,000 tested, 2.9% active | Potency, µM (highest dose often 46.1 µM), without a hit: top-dose activity, positive = re-replication, most hits filed as activators; further: % of control where 0% means no effect; nearly all actives have a fitted effect of over 50% in size
p53 reactivation – re-activators of mutant p53. H1299 p53-A138V BP100-luciferase reporter, luminescence, 24 h. 320,000 tested, 0.063% active. Potency, µM (series often up to 92.2 µM), without a hit: at the top dose activity change, positive = activation, most hits filed as activators; further: % of control where 0% means no effect; nearly all actives have a fitted effect of over 45% in size
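H1299 (p53-null), stable ts p53-A138V + BP100-Luc; 1000 cells/well, Opti-MEM/10% FBS; cpd 4 pt, 1:5; 24 h, 37 deg C, 5% CO2; detection reagent 10 min RT; luminescence.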
ELG1 genotox – inducers of genotoxicity in HEK293T ELG1-luciferase cells. Potency, µM (series often up to 46 µM), for the others: top-dose activity change, positive = activation, most hits filed as activators. 330,000 tested, 1.3% active. HEK293T ELG1-luciferase reporter, luminescence, 16 h; further: % of control where 0% means no effect; nearly all actives have a fitted effect of over 60% in size
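Screening used a luciferase reporter fused to human ELG1 in HEK293T cells. Luminescence was read on a CCD plate imager after 16 hr exposure and 30 min ONE-Glo incubation.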
Active calls of the source: *; [ ] = dose if it differs, or a comment. The call rests on the fitted dose curve; in most records, active means well fitted curve in the direction sought with a large enough effect; inconclusive means small, poorly fitted or top-dose-only effect, or another doubt; inactive means no such curve, though single readings can be large; an effect the other way counts as inactive or inconclusive. Potency means the concentration at half of the fitted maximal effect.

CC(C)C(=O)Nc1ccc(Oc2ccc3c(c2)C(=O)NC3=O)cc1 was read as SW480 rerep -4.8%, A-T KAP1 phos -0.1%, ELG1 DNA repair -6.8%, MCF10A rereplic -1.5% and ELG1 genotox 1.4%.
Screening CC1=CC(C)(C)Nc2ccc(C)cc21 returned SW480 rerep -4.2%, A-T KAP1 phos 8.5%, ELG1 DNA repair -0.4%, MCF10A rereplic -3.0%, p53 reactivation -1.0% and ELG1 genotox -5.6%.
`Cn1c2ccccc2c(=O)c2cc(C#Cc3ccccn3)ccc21` gave SW480 rerep -3.7%, A-T KAP1 phos 18.0%, ELG1 DNA repair inconclusive, MCF10A rereplic -21.1%, p53 reactivation 25.0% and ELG1 genotox inconclusive.
`COc1ccc(NC(=O)c2ccc(COc3ccccc3Br)o2)cc1OC` gave SW480 rerep 4.6%, A-T KAP1 phos -0.4%, ELG1 DNA repair -15.2%, MCF10A rereplic 11.6µM*, p53 reactivation -10.3% and ELG1 genotox 1.8%.
Screening O=C(NCc1ccccc1)c1cc(-c2cccc(O)c2)on1 returned SW480 rerep 6.51µM*, A-T KAP1 phos 1.5%, ELG1 DNA repair inconclusive, MCF10A rereplic inconclusive, p53 reactivation 6.4% and ELG1 genotox inconclusive.
COc1ccccc1/C=N/NC(=O)CSc1cc(C)nc2ccccc12 was read as SW480 rerep inconclusive, A-T KAP1 phos -3.6%, ELG1 DNA repair -8.0%, MCF10A rereplic 13µM*, p53 reactivation -0.3% and ELG1 genotox -1.7%.
C=CCN(c1ccccc1OC)S(=O)(=O)c1ccc(Cl)c(C(=O)Nc2ccc(N3CCOCC3)cc2)c1 was read as SW480 rerep -3.0%, A-T KAP1 phos -1.4%, ELG1 DNA repair 7.3µM*, MCF10A rereplic 9.6%, p53 reactivation -3.9% and ELG1 genotox 0.9%.
`CCCC(=O)Nc1sc2c(c1C(=O)OCC)CC(C)(C)OC2` gave SW480 rerep -4.7%, A-T KAP1 phos -3.9%, ELG1 DNA repair 7.3µM*, MCF10A rereplic -4.7%, p53 reactivation 2.0% and ELG1 genotox -0.7%.
For COc1ccc(S(=O)(=O)N2CCN(C(=O)COc3ccc4c(C)cc(=O)oc4c3)CC2)cc1 the results were SW480 rerep -0.5%, A-T KAP1 phos 11.5%, ELG1 DNA repair inconclusive, MCF10A rereplic -0.3%, p53 reactivation -2.1% and ELG1 genotox -2.1%.
Cc1c(NC(=O)c2cc(-c3ccccc3)on2)c(=O)n(-c2ccccc2)n1C was read as SW480 rerep -0.9%, A-T KAP1 phos 9.8%, ELG1 DNA repair 4.0%, MCF10A rereplic -5.3%, p53 reactivation -2.4% and ELG1 genotox -7.0%.
`O=C(NCCOc1ccccc1)c1cc([N+](=O)[O-])ccc1N1CCOCC1` gave SW480 rerep 2.91µM*, A-T KAP1 phos -1.9%, ELG1 DNA repair inconclusive, MCF10A rereplic 10.3µM*, p53 reactivation inconclusive and ELG1 genotox -1.0%.
CC1CCC(=NO)C(=NO)C1 (stereo not given) was read as SW480 rerep inconclusive and MCF10A rereplic 7.3%.
`CCn1c(SCc2cccc(F)c2)nnc1-c1cccnc1` gave SW480 rerep inconclusive, A-T KAP1 phos 0.0%, ELG1 DNA repair 2.9%, MCF10A rereplic 0.0%, p53 reactivation 2.5% and ELG1 genotox 4.0%.
Screening O=C(COC(=O)c1n[nH]c(=O)c2ccccc12)Nc1ccccc1 returned SW480 rerep -1.8%, A-T KAP1 phos -1.8%, ELG1 DNA repair -1.0%, MCF10A rereplic -5.6%, p53 reactivation 9.2% and ELG1 genotox 1.7%.
CCOC(=O)C1=C(COC(=O)CCc2ccc(CC)cc2)NC(=O)NC1C (stereo not given) was read as SW480 rerep -10.0%, A-T KAP1 phos -1.9%, ELG1 DNA repair 17.3%, MCF10A rereplic -5.0%, p53 reactivation -2.0% and ELG1 genotox 0.7%.
Cc1noc(C)c1COC(=O)c1ccc(-c2nc3ccccc3s2)s1 was read as SW480 rerep -3.8%, A-T KAP1 phos 15.5%, ELG1 DNA repair inconclusive, MCF10A rereplic 7.5%, p53 reactivation 2.6% and ELG1 genotox 7.31µM*.
CCCNC1=C(N(C(C)=O)c2cccc(F)c2)C(=O)c2ccccc2C1=O was read as SW480 rerep 5.8µM*, A-T KAP1 phos 3.1%, ELG1 DNA repair 4.61µM*, MCF10A rereplic 0.731µM*, p53 reactivation -26.3% and ELG1 genotox -13.4%.
Screening N#C/C(=C/c1ccc(N2CCCCC2)o1)C(=O)Nc1ccc2ccccc2c1 returned SW480 rerep 13.1%, A-T KAP1 phos -2.9%, ELG1 DNA repair -0.8%, MCF10A rereplic inconclusive, p53 reactivation 26.0% and ELG1 genotox -0.3%.
For CCN(CC)C(=O)[C@H]1C[C@H](CC(=O)NC/C=C(\C)CCC=C(C)C)C(=O)N2CCc3c([nH]c4cc(-c5ccco5)ccc34)[C@]12C the results were SW480 rerep 17.3%[9.22 µM], A-T KAP1 phos -0.6%[11.5 µM], ELG1 DNA repair 2.4%, MCF10A rereplic 20.6µM*, p53 reactivation -0.8% and ELG1 genotox -1.8%.
CC1=CC(C)(C)N(C(=O)CN2C(=O)CCC2=O)c2ccccc21 was read as SW480 rerep -5.2%, A-T KAP1 phos -1.2%, ELG1 DNA repair 3.7%, MCF10A rereplic 0.2%, p53 reactivation -0.8% and ELG1 genotox -0.6%.
Screening O=S(=O)(O)CC(S)CS (stereo not given) returned SW480 rerep 6.2% and MCF10A rereplic 3.2%.
Screening C[C@@H](CN1C(=O)C(=O)NC[C@@H]1C)NC(=O)CC12CC3CC(CC(C3)C1)C2 returned SW480 rerep -5.1%, A-T KAP1 phos -2.4%, ELG1 DNA repair 7.2%, MCF10A rereplic 3.2%, p53 reactivation 8.5% and ELG1 genotox 0.8%.
`Cc1ccc(NC(=O)Cn2cccc2)c(Br)c1` gave SW480 rerep -5.3%, A-T KAP1 phos -12.5%, ELG1 DNA repair inconclusive, MCF10A rereplic 10.1%, p53 reactivation inconclusive and ELG1 genotox 8.2%.
For C/C(=N\NC(=O)c1ccccc1)c1ccc(NC(=O)c2cccs2)cc1 the results were SW480 rerep 1.46µM*, A-T KAP1 phos -1.2%, ELG1 DNA repair inconclusive, MCF10A rereplic 17.1%, p53 reactivation inconclusive and ELG1 genotox inconclusive.

Bioassay records from PubChem BioAssay.
